# Rows were chosen to be rich in hits. Some 2.5% of all compounds tested hit in one or more screens of this group.
# MEKK2mut PB1 HTS: signal of MEK5 binding to mutant human MEKK2 PB1 domain. bead flow cytometry, Alexa488-MEK5 binding to MEKK2 mutant. percent response, % at 10 µM. 0.35% of 290,000 active. AID 1530; in the data active = percent response above about 24%, passing the limit was not always enough
# Rce1 inhib: blocks yeast Ras-converting enzyme; 0.27% of 290,000 active; yeast membranes, quenched prenylated peptide cleavage fluorescence; AID 2563; calls only; Q03530;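 active = fall in fluorescence gain of 50% or more versus controls, with final raw signal at or below 3038400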;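 also: plate controls were neutral control wells for no effect and wells lacking membranes for full effect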
# MEKK3 PB1 HTS: raises or lowers MEK5 binding to the human MEKK3 PB1 domain; bead-based flow cytometry, Alexa488-MEK5 binding to MEKK3; actives lie on both sides; 0 = blocked by unlabeled MEK5, 100 = vehicle; binding response (% of control), % at 10 µM; 1.4% of 290,000 active; AID 1529;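 active = binding response more than 3 SD above or below the average of its plate-row segment, actives on both sides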;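 also: Alexa488 bead fluorescence after subtracting the streptavidin-only scavenger bead signal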
# MEKK2 WT-MEK5: raises or lowers MEK5 binding to wildtype human MEKK2 PB1 domain | Q9Y2U5 | 1.1% of 290,000 active | bead flow cytometry, Alexa488-MEK5 binding to MEKK2 WT; actives lie on both sides | binding response (% of control), % at 10 µM; in the data active = binding response below about 67% or above about 130%
# UBC13 inh: blocks human UBC13 polyubiquitin chain formation | P61088 | TR-FRET | inhibition, % at 20 µM | 0.47% of 330,000 active | AID 485273; in the data active = inhibition above about 45%, passing the limit was not always enough
# Target sequence (P61088 whole entry, looked up): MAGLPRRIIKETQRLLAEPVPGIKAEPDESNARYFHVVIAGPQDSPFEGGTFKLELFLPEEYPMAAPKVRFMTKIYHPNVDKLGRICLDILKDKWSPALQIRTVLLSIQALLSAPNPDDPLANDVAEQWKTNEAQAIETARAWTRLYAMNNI
# MEKK2wt confirm: raises or lowers MEK5 binding to wildtype human MEKK2, retest; bead flow cytometry, Alexa488-MEK5 binding to MEKK2 WT; actives lie on both sides; 2.4% of 5,900 active; AID 1892; binding response (% of control), % at 10 µM; shares compounds with MEKK3 PB1 HTS; in the data active = binding response below about 16% or above about 210%; inactive = in between
# MEKK2mut confirm: signal of MEK5 binding to mutant human MEKK2, retest; bead flow cytometry, Alexa488-MEK5 binding to MEKK2 mutant; 2% of 5,900 active; shares compounds with MEKK3 PB1 HTS; AID 1893; percent response, % at 10 µM; in the data active = percent response mostly above about 71%, no sharp cut-off; inactive = mostly below about 38%;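 also: higher means compound restores mutant binding toward wildtype level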
# MEKK3 confirm: MEKK3-MEK5 PB1 inhibition, single concentration confirmation. shares compounds with MEKK3 PB1 HTS. bead flow cytometry, Alexa488-MEK5 binding to MEKK3; active compounds read low. binding response (% of control), % at 10 µM. 1.8% of 5,900 active;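 active = binding response below 72% of control, or above a set upper limit, though filed actives all read lower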;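 also: 100% = DMSO only wells and 0% = binding blocked by excess unlabeled MEK5; lower values mean stronger disruption of MEK5 binding to MEKK3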
# * marks the source's active call; other numbers are inactive results; i = inactive; · = no result shown; + = active, no number; [ ] = remark or other dose.
SMILES,MEKK2mut PB1 HTS,Rce1 inhib,MEKK3 PB1 HTS,MEKK2 WT-MEK5,UBC13 inh,MEKK2wt confirm,MEKK2mut confirm,MEKK3 confirm
Cc1cccc(C)c1NC(=O)c1cccc2c1C(=O)N(C1CCCCC1)C2,-2,i,101,91,-8,·,·,·
C=CCn1c(SCCN2CCCC2)nc2c([nH]c3ccccc32)c1=O,-14,i,50*[inhibitor],60,-18,105,3,104
O=C(NC(=S)Nc1ccc(CN2CCCCC2)cc1)c1cccc(OCc2ccccc2)c1,63*,i,113,220*,20,173,25,104
CNC(=S)N1CCN(C(=O)C2CCCO2)CC1 (configuration not stated),-2,i,67*[inhibitor],94,8,102,0,103
COc1ccc(Nc2nc(-c3ccccc3)c3ccccc3n2)cc1,22,i,109,132,-5,·,·,·
COc1cc2c(cc1OC)C(c1ccccc1C(F)(F)F)CC(=O)N2 (configuration not stated),1,·,101,94,6,·,·,·
O=C(Nc1ccc(Cl)cc1)Nc1ccccc1CC[N+](=O)[O-],-19,i,4.0*[inhibitor],6.0*[inhibitor],0,105,-3,100
CCCOC(=O)Cn1cnc2scc(-c3ccc(OC)cc3)c2c1=O,13,i,113,105,-11,·,·,·
CC(C)(C)c1ccc(OCC(O)CN(CCO)CC(O)Cn2ccc3ccccc32)cc1 (configuration not stated),0,·,133*,106,23,115,5,103
Cc1ccc(S(=O)(=O)N2CCCCC2)cc1NC(=O)CSc1nncn1-c1ccccc1,107*,i,95,·,6,107,7,104
CCOC(=O)c1nnn(-c2nc(OC)nc(N3CCCC3)n2)c1-c1ccccc1,·,i,·,·,9,·,·,·
O=C(NNC(=S)Nc1ccc(OC(F)F)cc1)c1cc2c(s1)CCCC2,8,i,106,115,-9,·,·,·
C#CCOCCOCCOCCNc1nc(N2CCN(C(=O)[C@H](Cc3ccc(O)cc3)n3cc([C@@H](N)CC(C)C)nn3)CC2)nc(N2CCN(C(=O)[C@H](Cc3ccc(O)cc3)n3cc([C@@H](N)CC(C)C)nn3)CC2)n1,69*,i,96,188*,63*,227*,95*,113
CC(=O)c1c(C)[nH]c(C(=O)OCC(=O)N2CCc3ccccc32)c1C,-41,i,2.0*[inhibitor],1.0*[inhibitor],-11,106,2,101
O=C(CN1C(=O)CC(c2ccccc2)S(=O)(=O)c2ccccc21)N1CCCC1 (configuration not stated),-5,i,96,91,-1,·,·,·
O=C(Nn1c(O)c(C=C2N=c3ccccc3=N2)sc1=S)c1ccccc1,-39,i,65,17*[inhibitor],-23,52,-23,91
COC(=O)c1c(-c2ccc(C(C)(C)C)cc2)csc1NC(=O)C1C2CCC(O2)C1C(=O)O (configuration not stated),-1,i,75*[inhibitor],92,24,99,-1,105
CCn1nc(C)c(NS(=O)(=O)c2ccc(C)cc2)c1C,2,i,73*[inhibitor],88,1,104,7,107
c1ccc(CNc2nc(N3CCN(Cc4ccccc4)CC3)nc3ccccc23)cc1,16,+,112,161*,40,185,45,103
CCN(CC)c1ccc(/C=N/Nc2nc3ccccc3[nH]2)c(O)c1,31*,i,107,129,1,131,21,103
Cc1ccc(C)c(-c2ccc(=O)n(Cc3ccc(F)cc3Cl)n2)c1,34*,i,128*,132,8,100,0,104
CC(C)C[C@H](NC(=O)c1nc[nH]c1C(=O)NC1CCN(C(=O)OC(C)(C)C)CC1)C(=O)OC(C)(C)C,-5,i,92,98,2,·,·,·
CSc1ccc(/C=C(\C(=O)O)c2ccc(S(=O)(=O)N3CCCC3)s2)cc1,·,·,·,·,-29,·,·,·
CCN(CC)C(=S)NC(=O)c1cc(OC)c(OC)c(OC)c1,-1,i,100,97,4,·,·,·

# Screening data from PubChem.
